Laboratory results published in publication PMC4552634, “A New Set of Chemical Starting Points with Plasmodium falciparum Transmission-Blocking Potential for Antimalarial Drug Discovery” (PLoS ONE, 2015).
The whole screen tested about 13,000 compounds, of which about 3,200 (25%) showed an effect of 50% or more. Some of the results follow.

system: P. falciparum stage V gametocytes; parameters: BacTiter-Glo ATP luminescence viability of purified stage V gametocytes in 384-well plates, per cent inhibition versus DMSO; settings: 48 h, 5 µM; inhibitor

Compound	% Inhibition
O=C(/C=C/c1ccc(I)cc1)NCCCCCN1CCC(c2c[nH]c3ccccc23)CC1 [TCMDC-139198]	49.23%
Cc1nc(N)nc(N)c1OCCCOc1cccc(Cl)c1Cl [TCMDC-131369]	-7.285%
Cc1nc(-c2ccc(-c3ccc(NC(=O)c4coc5ccc(N6CC(C)NC(C)C6)cc45)cc3)c(C)c2)no1 (stereo not shown) [TCMDC-141309]	-4.933%
COc1ccc(-c2nc3c(NCc4ccccc4)nccc3[nH]2)c(OC)c1 [TCMDC-137551]	-15.03%
CC[C@H]1CN2CC[C@H]1C[C@H]2[C@H](O)c1cc(-c2cccc(F)c2)nc2ccc(OC)cc12 [TCMDC-141194]	63.72%
O=C(N[C@@H](Cc1ccccc1)C(=O)NCCN1CCCC1)c1ccc(O)c(-c2ccc(Cl)c(Cl)c2)c1 [TCMDC-140829]	26.26%
Cc1cccc2nc(-c3ccc(-c4ccc(NC(=O)NCc5ccccc5)cc4)s3)[nH]c12 [TCMDC-133156]	6.679%
CC(C)Cc1c(O)nc(SCCN2CCOCC2)[nH]c1=O [TCMDC-125767]	17.13%
O=[N+]([O-])c1ccc2nc(Nc3ccc(Cl)c(Cl)c3)c(Nc3ccc(Cl)c(Cl)c3)nc2c1 [TCMDC-125794]	113.6%
Nc1ccc(-c2nc3cc(C4=N[C@H]5CCCC[C@H]5N4)ccc3o2)cc1[N+](=O)[O-] [TCMDC-137253]	108.2%
O=C(NCCc1cccc(F)c1)c1ccc(N2CCN(c3ccncc3)CC2)cn1 [TCMDC-135153]	19.99%
CC(C)c1ccc(OCC(O)CN(C)C(C)C(O)c2ccccc2)c(Br)c1 (stereo not shown) [TCMDC-141995]	3.955%
CC(NCCC1CCC(NC(=O)N[C@H](C)C(O)(c2ccccc2)c2ccccc2)CC1)c1cccc2ccccc12 (stereo partly shown) [TCMDC-136378]	64.1%
NC(N)=Nc1nc(-c2ccc(NCc3ccc(CNc4cccc(-c5csc(N=C(N)N)n5)c4)cc3)cc2)cs1 [TCMDC-140699]	83.03%
Cc1sc2nc(CSc3ccccc3)nc(N3CCN(CC(=O)NC4CC4)CC3)c2c1C [TCMDC-125266]	47.29%
Cc1ccc(S(=O)(=O)NC2CCN(c3ccnc4cc(Cl)ccc34)C2)cc1 (stereo not shown) [TCMDC-133652]	11.61%
O=c1ccc(CNc2nc(NCCc3ccccc3)nc3cc(Cl)ccc23)c[nH]1 [TCMDC-136510]	52.65%
N#Cc1ccc(CN2CCCN(Cc3cccc(NC(=O)c4ccc(Cl)c(Cl)c4)c3)CC2)cc1 [TCMDC-141823]	-56.24%
COc1cccc(-n2ncc3c(N/N=C/c4ccc(CN(C)CCN(C)C)cc4)ncnc32)c1 [TCMDC-138728]	20.85%
COc1ccc(S(=O)(=O)Nc2cc(Br)cc3c2OCCC3)cc1N1CCN(C(=O)C(Cl)(Cl)Cl)CC1 [TCMDC-139661]	-19.32%
S=C(Nc1ccc(Cl)cc1)Nc1ccc(Nc2ccccc2)cc1 [TCMDC-123954]	-65.82%
CCOC(=O)NC1=NC(C)(C)N(OCc2cccc3c2ccc2ccccc23)C(NC(=O)OCC)=N1 [TCMDC-131339]	9.295%
CC(=O)Nc1ncc(C(=O)Nc2cccc(-c3cccc(-c4nc5ccccc5[nH]4)c3)c2)s1 [TCMDC-136911]	11.96%
O=C(NC1CCC(N2CCN(c3cccc(C(F)(F)F)c3)CC2)CC1)c1cc2ccccc2[nH]1 (stereo not drawn) [TCMDC-132885]	32.36%

Compound	% Inhibition
FC(F)(F)COc1c(CCNCCCCNCCc2ccc3ccccc3c2OCC(F)(F)F)ccc2ccccc12 [TCMDC-137169]	119.3%
O=C(CCc1cnc[nH]1)Nc1ccc(-c2cccc(-c3nc4ccccc4[nH]3)c2)cc1 [TCMDC-132150]	3.081%
CN1CCN(c2ccnc3cc4c(cc23)N(C(=O)Nc2ccc3c(c2)CCCC3=O)CC4)CC1 [TCMDC-139372]	0.5076%
O=C(CCCCCNC(=O)c1ccc(O)c(-c2ccc(Cl)c(Cl)c2)c1)NCc1cccc(C(F)(F)F)c1 [TCMDC-140831]	18.4%
CCCCN1CCCC[C@H]1[C@@H](O)c1ccnc2ccc(OCC)cc12 [TCMDC-132037]	-41.99%
CCOc1ccccc1C(=O)N1CCc2cc3nccc(N4CCN5CCC[C@H]5C4)c3cc21 [TCMDC-140042]	21.16%
CC(C)(C)c1cc(NC2CC2)nc(-c2ccccn2)n1 [TCMDC-125826]	69.03%
C=CCN(C(=O)c1ccc(Cl)c([N+](=O)[O-])c1)c1nc(-c2ccccc2)cs1 [TCMDC-124436]	137%
Cc1nn(CCOC(=O)NC(NCC2COc3ccccc3O2)C(Cl)(Cl)Cl)cc1[N+](=O)[O-] (stereo not shown) [TCMDC-124139]	72.15%
COc1ccc(CON2C(N)=NC(N)=NC2(C)C)cc1OC [TCMDC-131587]	8.467%
CC(C)(C)C1CCc2nc(N)nc(N)c2C1 (stereo not shown) [TCMDC-137954]	82.06%
COc1cc(NC(=O)NC(CCN2CCC3(CCc4ccccc43)CC2)c2ccc(Cl)c(Cl)c2)cc(OC)c1OC (stereo not drawn) [TCMDC-141765]	-19.84%
NCC(=O)c1cc2c(cc1N)OCCO2 [TCMDC-131879]	-22.77%
COc1ccc(Cc2cnc3nc(N)nc(N)c3c2C)cc1OC [TCMDC-138057]	6.807%
CCOc1ccc(C2CCN(CCCCNC(=O)c3ccc(NC(=O)c4ccc(Cl)cc4)cc3)CC2)c(CC)c1 [TCMDC-138357]	26.78%
CC(=O)Nc1ccc(Nc2c3ccccc3nc3ccccc23)cc1 [TCMDC-124356]	67.17%
Cc1cccc2nc(-c3ccc(-c4ccc(CN5CCC(N)C5)cc4)s3)[nH]c12.O=C(O)C(F)(F)F (stereo not drawn) [TCMDC-133862]	94.82%
COc1cc(Cc2cnc(N)nc2N)cc(OCCCC#N)c1OC [TCMDC-138040]	-4.212%
CCN(CC)CCCOC(=O)c1ccc2c(c1)-c1ccc(C(=O)OCCCN(CC)CC)c3cccc-2c13 [TCMDC-125491]	109%
CN(c1ccc(F)cc1)S(=O)(=O)c1ccc(Cl)c(C(=O)Nc2cccc(C#N)c2)c1 [TCMDC-123717]	11.84%
Cc1cnc(-c2cccc(C(=O)NC3CCC(CCN4CCc5ccc(C#N)cc5CC4)CC3)c2)[nH]1 (stereo not drawn) [TCMDC-139842]	-56.62%
Cc1cc(NC(=O)c2cccs2)ccc1OC1CCN(Cc2ccc(C#N)cc2)C1 (stereo not drawn) [TCMDC-133960]	27%
CS(=O)(=O)c1ccc(CNCc2ccc(-c3ccc(-c4nc5ccc(F)cc5[nH]4)s3)cc2)cc1 [TCMDC-132900]	4.618%
CC(C)(C)OC(=O)NCc1ccc(Nc2nnc(-c3cccc(C(=O)NCCC(c4ccccc4)c4ccccc4)c3)o2)cc1 [TCMDC-134989]	99.36%

Compound	% Inhibition
Oc1ccc(CCNCCCCCCNCCc2ccc(Cl)cc2)c(Cl)c1O [TCMDC-131266]	111.4%
Cc1cccc(-c2c(C)nc(N)nc2N)c1 [TCMDC-138072]	4.683%
CC(C)CNCc1ccc(-c2ccccc2CNC2CCN(Cc3ccccc3)CC2)cc1 [TCMDC-140470]	78.66%
CN1CCN(c2ccc3nccc(CCN4CCC(NCc5ccc6c(n5)NC(=O)CO6)CC4)c3n2)CC1 [TCMDC-141580]	8.776%
NC(=O)COc1c(C2CCN(CCCCNC(=O)c3ccc(-c4ccc(Cl)cc4)c(O)c3)CC2)ccc2c1CCCC2 [TCMDC-133379]	84.67%
O=C(NC1CCC(CN2CCC(c3c[nH]c4ccccc34)CC2)CC1)c1[nH]c(=O)[nH]c(=O)c1F (stereo not shown) [TCMDC-139889]	14.48%
CCn1c(SCC(=O)Nc2cc(C(F)(F)F)ccc2Cl)nc2ccccc2c1=O [TCMDC-125426]	3.057%
CCC(C)CN1CCCN(c2ccc(NC(=O)c3cccs3)cc2)CC1 (stereo not shown) [TCMDC-134998]	9.826%
Cc1cccc(C(=O)NC(NC(=S)Nc2ccc([N+](=O)[O-])cc2)C(Cl)(Cl)Cl)c1 (stereo not drawn) [TCMDC-124177]	26.63%
O=C(Nc1ccc(N2CCCN(Cc3cccc(F)c3)CC2)cc1)c1ccc(F)cc1 [TCMDC-135020]	-31.48%
CC(C)N1CCCN(C(=O)C2CCN(c3ccc(C(=O)N4CCCC4)cn3)CC2)CC1 [TCMDC-135636]	39.57%
COc1cc2c(cc1OCCN1CCC(N3CCCCC3)CC1)N(C(=O)/C=C/c1ccccc1Cl)CC2 [TCMDC-140770]	68.26%
O=C(c1ccccc1)N1COCC(CCN2CCC(N3CCCC3)CC2)(c2ccc(Cl)c(Cl)c2)C1 (stereo not shown) [TCMDC-141760]	43.61%
CCCCOP(=O)(COc1ccc(CCN(CC(O)COc2cccc3[nH]c4ccccc4c23)CC(O)COc2cccc3[nH]c4ccccc4c23)cc1)C1CCCCC1 (stereo not shown) [TCMDC-139016]	44.85%
Cc1ccnc2nc(C(=O)Nc3cc(C(F)(F)F)ccc3N3CCCCC3)nn12 [TCMDC-124492]	-24.2%
COc1ccccc1C1CCN(Cc2csc(NC(=O)c3ccc(-c4ccc(C(F)(F)F)cc4)cc3)n2)CC1 [TCMDC-138781]	-44.16%
Cc1ccccc1C1CCN(c2ccc(C(=O)Nc3ccc(F)cc3)cn2)CC1 [TCMDC-134611]	39.85%
CC1CN(c2ccc3occ(C(=O)Nc4ccc(-c5ccncc5)c(Cl)c4)c3c2)CC(C)N1C (stereo not drawn) [TCMDC-141360]	38.63%
O=C(COc1cnc2ccccc2n1)Nc1ccccc1Sc1ccc(Cl)cc1 [TCMDC-124892]	99.33%
Fc1cccc(C=NNc2ccnc3ccccc23)c1 [TCMDC-142058]	-35.92%
O=C(/C=C/c1ccc(Cl)c(Cl)c1)NCCCCCN1CCC(CCNC(=O)C2(c3ccc(Cl)cc3)CC2)CC1 [TCMDC-140000]	67.34%
CCCN(CCC)C(=O)c1cc(C(=O)N[C@@H](Cc2ccccc2)[C@H](O)CNC(C)(C)c2cccc(C(F)(F)F)c2)cc(N2CCCCS2(=O)=O)c1 [TCMDC-134675]	20.25%
